Screening data from PubChem BioAssay.
A selection: hits, their analogues and other compounds. The true share with any hit is near 6.2%.
NTR1 ag: agonists of human NTR1, primary screen, imaging, U2OS cells, beta-arrestin-GFP, high content | NTR1-U2OS beta-arrestin-GFP spot imaging, agonist mode | activation, % at 20 µM | 330,000 compounds, 0.17% hits | AID 493036, 2011;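 active means activation at or above 40% of the spot to cytoplasm intensity ratio, with at least 20 cells analyzed; inconclusive means wells under 20 cells, flagged as cytotoxic or low count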;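 further: 0% = DMSO without peptide and 100% = 100 nM NTR1 peptide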
Target sequence (P30989 whole entry, looked up): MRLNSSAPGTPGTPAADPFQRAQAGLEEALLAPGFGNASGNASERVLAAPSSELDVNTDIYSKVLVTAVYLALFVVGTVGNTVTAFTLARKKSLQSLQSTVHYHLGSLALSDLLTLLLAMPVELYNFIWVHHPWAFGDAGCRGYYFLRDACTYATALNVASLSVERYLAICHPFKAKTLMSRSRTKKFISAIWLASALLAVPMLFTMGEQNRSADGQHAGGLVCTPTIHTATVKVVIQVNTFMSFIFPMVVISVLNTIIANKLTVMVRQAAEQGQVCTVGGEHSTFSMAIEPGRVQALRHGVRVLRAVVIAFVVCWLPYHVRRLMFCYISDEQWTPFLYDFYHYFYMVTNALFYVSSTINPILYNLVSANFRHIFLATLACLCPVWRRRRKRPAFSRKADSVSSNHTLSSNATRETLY
AHR activator: AHR activators, primary screen, cell-based, luminescence, luciferase reporter, human; 320,000 compounds, 2.5% hits; activation, % at 5 µM; AID 2796, 2010; AHR-responsive luciferase reporter cells; in the data active means activation above about 47%;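 further: 0% = vehicle wells and 100% = reference agonist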
SUMO Mot1 rescue: yeast Mot1-301 growth rescue at high temperature, primary screen, SUMOylation pathway inhibitor project, S. cerevisiae, ATP luminescence, 38.5C. growth rescue, % at 18.8 µM. AID 2716, 2010. S. cerevisiae Mot1-301 growth rescue; percent above DMSO median, 100 means doubled. 320,000 compounds, 1% hits;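 active means every valid replicate shows activation above 250% relative to neutral control wells; inactive means the rest, any valid replicate at or below 250%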;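 further: OY570 slx delta 5 strain wells were the positive control but not used for scaling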
Cardio protect: cardioprotection against H2O2-induced cell death, primary screen, uHTS, H9c2 cells, ATPLite luminescence | H9c2 cardiomyocytes, H2O2 injury protection, 2 h | protection from H2O2 cell death, % at 20 µM | 360,000 compounds, 0.63% hits | AID 588492, 2011;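 active means compounds giving at least 50% protection of heart cells from peroxide-induced death in the single-dose screen, raw or plate-pattern-corrected value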;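 further: 0% = DMSO wells with peroxide and 100% = DMSO wells without peroxide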
AI-2 QS modul: Vibrio harveyi AI-2 quorum sensing modulators, primary screen, JMH597 strain, luminescence/OD600 ratio | Vibrio harveyi JMH597 AI-2 luminescence/OD600 ratio, 9 h; active compounds read low; strain lacks LuxN and CqsS sensors; 0 = neutral-control median | activity change, % at 7.5 µM | 300,000 compounds, 0.4% hits | AID 2094, 2009; in the data active means activity change below about -75%, passing the limit was not always enough; inconclusive means no clear call, values can overlap the other calls;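 further: luminescence divided by OD600 gain over 9 h not by final OD600 alone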
NR3A LBD binder: binders of NR3A ligand-binding domain, primary screen, biophysical, differential scanning fluorimetry, uHTS. AID 1259313, 2017. Tm shift relative to glycine control, % at 25 µM. Glutamate receptor ionotropic, NMDA 3A (GRIN3A) ligand-binding domain. NR3A LBD differential scanning fluorimetry, Tm shift; 0% = protein alone, 100% = glycine-bound protein. 340,000 compounds, 2.5% hits;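 active means melting temperature shift of at least 10% of the positive control shift, at one fixed dose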
JMH597 growth: Vibrio harveyi growth inhibition, confirmation, counter-screen for AI-2 quorum sensing project, JMH597 strain, OD600 absorbance; growth inhibition, % at 7.5 µM; 9 h; lacks LuxN and CqsS sensors; 750 compounds, 1% hits; shares compounds with AI-2 QS modul;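 active means every replicate shows growth inhibition above 50%; inconclusive means at least half, but not all, replicates pass that cutoff; inactive means fewer than half of replicates pass it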
BB721 const-QS lum: luminescence inhibition in constitutive-on V. harveyi, confirmation, counter-screen for LuxS inhibitor project, strain BB721, luminescence readout | inhibition, % at 7.5 µM | AID 2727, 2010 | Vibrio harveyi BB721 luminescence, 9 h | 750 compounds, 95% hits | shares compounds with AI-2 QS modul;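 active means inhibition above about 80% in every replicate, not just on average, limit read from the data; inconclusive means at least half of replicates past the limit, but not all; inactive means fewer than half of replicates past the limit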
BB721 growth rt: growth inhibition of V. harveyi BB721, confirmation, cytotoxicity control for AI-2 quorum sensing inhibitors, strain BB721, absorbance OD600; shares compounds with AI-2 QS modul; Vibrio harveyi BB721 growth, 9 h; growth inhibition, % at 7.5 µM; 750 compounds, 3% hits; AID 2728, 2010;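 active means every replicate shows growth inhibition above 50%; inconclusive means at least half but not all replicates above 50% inhibition; inactive means under half of replicates above 50% inhibition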
JMH597 AI-2 mod: Vibrio harveyi AI-2 signaling luminescence modulation – JMH597 strain, confirmation. shares compounds with AI-2 QS modul. Vibrio harveyi JMH597 AI-2 quorum sensing luminescence, 9 h; luxN and CqsS knockout, AI-2 only. inhibition, % at 7.5 µM. 750 compounds, 97% hits. AID 2736, 2010;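 active means every replicate shows more than 75% inhibition of signal versus neutral control wells; inconclusive means half to three quarters of replicates exceed 75% inhibition; inactive means fewer than half of replicates exceed 75% inhibition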
Starred values were filed as active, the others as inactive; ? = inconclusive; · = no result given.

SMILES	NTR1 ag	AHR activator	SUMO Mot1 rescue	Cardio protect	AI-2 QS modul	NR3A LBD binder	JMH597 growth	BB721 const-QS lum	BB721 growth rt	JMH597 AI-2 mod
O=C(Oc1ccc2c(=O)c(Oc3ccc4ccccc4c3)coc2c1)c1cccnc1	-2	4	-2	10	-89*	-4	19	97*	?	97*
COC(=O)N/N=C/c1ccc(Oc2ccccc2)cc1	1	6	-1	-6	-85*	-1	23	95*	36	95*
COc1cccc(C(=O)Nc2ccc(C3CC3(Cl)Cl)cc2)c1 (centres undefined)	2	73*	-15	-30	31	-1	·	·	·	·
Cc1cc(C(=O)OCC(=O)Nc2ccc(S(=O)(=O)N3CCOCC3)cc2)c(C)o1	-2	-1	-1	-2	-91*	3	-5	98*	24	98*
Cc1ccsc1/C=N/NC(=O)CNC(=O)c1ccccc1	-1	0	-12	0	?	5	-9	93*	-1	95*
O=C(Nc1ccc2c(c1)C(=O)c1ccccc1-2)c1ccccc1	·	·	·	-6	·	18*	·	·	·	·
CCn1cc(Br)c(C(=O)Nc2ccc(F)c(Cl)c2)n1	0	51*	3	-2	38	15*	·	·	·	·
O=C(CSc1nnc2c(n1)[nH]c1ccc(F)cc12)N1CCOCC1	-1	2	-8	2	18	2	·	·	·	·
CCO/C(C)=N/Oc1cncnc1	·	·	·	11	·	·	·	·	·	·
CCN(CC)c1ccc(-c2nc3cnccn3c2NC2CCCC2)cc1	0	69*	-15	-25	32	3	·	·	·	·
O=C(COC(=O)c1c[nH]c2ccccc12)NC1CCCCC1	2	21	-13	0	·	0	·	·	·	·
C=CCNC(=O)NC(=O)CN1C(=O)NC(c2ccccc2)(c2ccccc2)C1=O	0	0	4	24	-85*	1	-4	94*	-9	96*
Cn1c(C(=O)NCCc2c[nH]c3ccccc23)cc2sccc21	0	29	-9	-7	?	16*	-20	93*	-17	94*
O=C(NN1C(=O)C2C(c3ccccc3)C=CC(c3ccccc3)C2C1=O)c1ccccc1 (centres undefined)	3	1	14	-6	17	9	·	·	·	·
CCc1nc2ccc(C(=O)Nc3cccc(OC)c3)cn2c1N(CC)CCN(C)C	·	·	·	7	·	·	·	·	·	·
COc1cc(OC)cc(C(=O)NNC(=O)C2CCC2)c1	·	·	·	0	·	·	·	·	·	·
Cc1ccc(Oc2ccc(NC(=O)CSc3n[nH]c(N)n3)cc2)cc1	2	-1	65	-7	-94*	-5	-3	95*	-8	98*
CCOc1ccccc1NC(=O)CC1Nc2cc(C)c(C)cc2NC1=O (centres undefined)	1	45	13	3	46	-1	·	·	·	·
O=C(Nc1ccc(Oc2ccccc2)cc1)C1CC1	0	0	96	-15	-87*	1	23	98*	59*	96*
CCC(C(=O)Nc1c(C)cc(C)cc1C)N1CCCCCC1 (centres undefined)	0	6	-5	1	-85*	-1	-8	2	-1	4
Cc1cccc2nc(CSc3nc4ccccc4[nH]3)cn12	0	13	59	14	?	4	-14	96*	-42	97*
O=c1c(-c2ccco2)[n+]([O-])c2ccccc2n1OCc1ccccc1F	4	9	10	7	5	-1	·	·	·	·
CC(C)Cn1c(N)c(C(=O)COC(=O)c2ccc(Cl)cc2)c(=O)n(C)c1=O	13	1	129	-18	22	-1	·	·	·	·
Cc1cccc(NC(=O)CCN2C(=O)c3ccccc3C2=O)c1	2	-11	-3	8	?	-1	-5	88*	1	92*
CCCn1c(N)c(Sc2ccccc2[N+](=O)[O-])c(=O)n(CCC)c1=O	2	0	1	-3	-7	1	·	·	·	·
SMILES	NTR1 ag	AHR activator	SUMO Mot1 rescue	Cardio protect	AI-2 QS modul	NR3A LBD binder	JMH597 growth	BB721 const-QS lum	BB721 growth rt	JMH597 AI-2 mod
COc1c(Cl)c(=O)oc2ccc(Cl)cc12	·	·	·	15	·	·	·	·	·	·
O=C(CN(C(=O)CNC(=O)c1ccco1)c1ccc2c(c1)OCO2)NC1CCCCC1	-1	2	-4	-7	11	-3	·	·	·	·
Cc1ccccc1NCCC(=O)Nc1ccc(F)cc1	0	6	-21	3	-87*	1	18	95*	15	97*
Cc1c(O)ccc(C(=O)COc2ccccc2F)c1O	-5	10	-43	13	?	35*	29	89*	25	93*
O=C(NC1CCCCC1)c1cc(C2CC2)nn1-c1ccccc1	1	3	·	-1	·	0	·	·	·	·
COc1ccc(C(=O)Cn2nnc(-c3ccccc3F)n2)cc1	1	-1	349	-3	-86*	6	25	95*	-3	97*
CCc1sc(C(=O)Nc2cccc(-n3cnnn3)c2)cc1C	6	-3	-6	-14	·	-6	·	·	·	·
O[C@H]1C[C@H](c2ccc(Cl)cc2)N(CC2CCCCC2)C[C@@H]1n1cc(-c2ccc(F)cc2)nn1	·	·	·	-5	·	·	·	·	·	·
c1ccc(OCc2cc(-c3ccccc3)no2)cc1	1	-2	12	-11	-96*	6	1	99*	-1	100*
